Source: PubChem (several laboratories)
Shown are actives, neighbours in structure and some others; about 3% of the full set was active somewhere.
TRPM1 prom inh: reduces MITF-dependent TRPM1 promoter luciferase signal | SK-MEL-5 TRPM1 promoter luciferase, 24 h | 0.83% of 330,000 active | inhibition, % at 12.5 µM;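 active = mean inhibition across replicates of 60% or more, whatever share of single replicates reaches that level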
LMP1 NFkB inh: reduces LMP1-driven NF-kappaB luciferase signal; 0.69% of 350,000 active; AID 504558; inhibition, % at 12.5 µM; LMP1-induced NF-kappaB luciferase reporter cells, luminescence; in the data active = inhibition above about 41%;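 also: 0% = neutral control wells and 100% = reference inhibitor control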
Peg3 prom inh: Peg3 promoter activity inhibition; AID 588405; 1.7% of 360,000 active; HeLa PEG-Prom luciferase reporter, luminescence, overnight; inhibition, % at 20 µM;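 active = inhibition of at least 50% at 20 µM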
KKLEB cytotox: reduces viability of KKLEB cystic fibrosis airway cells | 0.36% of 360,000 active | activity change (cytotoxicity), % at 5 µM | AID 602141 | KKLEB CF airway cells viability, ATPlite luminescence, overnight; hits give low values; cells stimulated with P. aeruginosa culture filtrate;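 active = corrected activity change at or below -50% at 5 µM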
HIF-2a block: blocks HIF-2a reporter activity | 786-0 RCC cells HIF-2a reporter, luciferase luminescence, overnight | inhibition, % at 18.8 µM | 0.72% of 360,000 active;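 active = inhibition of the luminescence signal of 40% or more relative to plate controls, in a single-dose primary screen at 18.75 µM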
CF NFkB inh: cystic fibrosis NF-kB activation inhibition; KKLEB NF-kB-GFP reporter, PAF-induced, GFP fluorescence overnight; inhibition, % at 5 µM; 0.86% of 360,000 active; AID 588850;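 active = at least 50% inhibition at 5 µM, scaled per plate between neutral and stimulator controls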;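 also: PAF is a Pseudomonas aeruginosa culture filtrate used as stimulus; plate controls were PAF-stimulated DMSO wells for no effect and unstimulated DMSO wells for full effect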
* = called active by the depositor; . = no result given.

SMILES	TRPM1 prom inh	LMP1 NFkB inh	Peg3 prom inh	KKLEB cytotox	HIF-2a block	CF NFkB inh
COC(=O)c1ccc(COc2ccccc2/C=C/C(=O)c2ccc(OCC(=O)O)cc2)cc1	-2	69*	-7	-7	-8	11
CSc1ccc2c(c1)N(CCC1CCCCN1C)c1ccccc1S2 (stereo not drawn)	-6	0	99*	-9	-19	29
COc1ccccc1CO/N=C/NC(=O)c1c(OC)ccnc1Oc1ccc(F)cc1	4	-6	12	-2	24	-20
COc1ccc(/C=C/C(=O)C(C(N)=O)=C2SCCS2)cc1	-38	-6	-86	9	-93	6
COc1ccc(/C=C2\SC(=S)N(CCC(=O)N3CCCCC3)C2=O)cc1	13	6	50*	0	76*	12
COc1ccc(CN(C)C[C@H]2OCCCC[C@@H](C)Oc3ccc(NS(C)(=O)=O)cc3C(=O)N([C@H](C)CO)C[C@@H]2C)cc1	.	-4	-18	3	4	-6
CCN(CC)c1ccc(C(NC(=O)C(C)C)c2ccc3cccnc3c2O)cc1 (stereo not drawn)	.	72*	48	-3	5	-9
CC(=O)OC1(C(C)=O)CCC2C3CC(Cl)C4=CC(=O)CCC4(C)C3CCC21C (stereo not drawn)	-10	3	1	10	7	48
S=C(NCC1CCCCC1)Nc1ccc(Oc2ccccc2)cc1	8	48*	27	-2	-11	5
Cc1c(C(=O)NCc2ccc(Cl)c(Cl)c2)sc(=O)n1Cc1ccc(C(=O)N(C)C)cc1	.	.	21	5	12	0
Cc1nc(C(F)(F)F)ccc1C(=O)N1CCCCCC1(C)C(=O)NCC(C)C (stereo not drawn)	.	.	4	-5	1	-2
O=C(Nc1ccc(N2CCOCC2)c(S(=O)(=O)Nc2ccccc2Cl)c1)c1ccccc1	7	2	12	-7	19	-16
CC(C)c1ccc(-c2c(C#N)c(N)nc(SCC(=O)N3CCCCC3)c2C#N)cc1	17	-22	20	-17	17	17
COc1cc2cc(-c3ccc(OC)c(OC)c3C)nc(N)c2cc1OC	.	.	65*	2	23	10
Cc1nn(-c2cccc(C(F)(F)F)c2)c(Cl)c1/C=N/Nc1cccc(C(=O)O)c1	13	-25	-250	7	-63	1
Cc1ccc2c(c1)/C(=N/OS(=O)(=O)c1ccccc1)CCS2	2	4	8	-14	-3	4
Cc1cc(C)cc(N=c2c([N+](=O)[O-])nn(-c3ccc4c(c3)OCCO4)n2O)c1	7	16	-59	-12	-103	20
COc1ccccc1NC(=O)N(C)C[C@H]1OCc2cnnn2CCCC(=O)N([C@H](C)CO)C[C@@H]1C	.	-3	15	4	14	-14
COc1ccc(C(=O)N=c2nc3ccccn3s2)cc1	54	64*	-39	-48	46*	-9
CCN(CC)C(=O)C1=C(C)N(Cc2ccccc2)C(=O)C(CC(=O)NCc2ccco2)C1 (stereo not drawn)	.	1	8	13	6	-6
COc1cccc(/C=N/NC(=O)c2cc3cc([N+](=O)[O-])ccc3s2)c1O	77*	64*	84*	-12	14	-29
COc1ccc(N2C3=C(CC4=C2CC(C)(C)CC4=O)C(=O)CC(C)(C)C3)cc1	87*	10	-15	0	30	-3
COCC(=O)O[C@]1(CCN(C)CCCc2nc3ccccc3[nH]2)CCc2cc(F)ccc2[C@@H]1C(C)C	30	-2	90*	-13	6	9
O=C(O)c1ccc(S(=O)(=O)/N=C2\C=C(Nc3ccccc3F)C(=O)c3ccccc32)cc1	46	-14	104*	-70*	-14	102*
COc1ccccc1-c1ccc2c(c1)C(C)(Cc1cccc(C#N)c1)C(=O)N2 (stereo not drawn)	.	.	29	-4	6	10
SMILES	TRPM1 prom inh	LMP1 NFkB inh	Peg3 prom inh	KKLEB cytotox	HIF-2a block	CF NFkB inh
COc1ccc(CCC(=O)Nc2ccc(C)c([N+](=O)[O-])c2)cc1	-9	62*	13	0	-5	15
Cc1cc(C)c(NC(=O)c2cccc3c2C(=O)N(C2CCCCC2)C3)c(C)c1	13	3	56*	1	15	6
Cn1c(-c2ccccc2)cnc1SCC(=O)N1CCCCC1	45	66*	31	6	28	-12
O=C(COc1ccccc1C(=O)Nc1ccccc1)c1ccc(Br)cc1	-4	4	-13	-5	-12	10
Oc1cc(NCc2ccc(Cl)cc2)cc2cccnc12	13	47*	-1	10	10	20
CC(C)CC1OC(C(C)C)Cc2[nH]c(=S)[nH]c(=O)c21 (stereo not drawn)	.	.	.	.	-3	.
CC1Cc2ccccc2N1C(=O)COC(=O)c1c2c(nc3ccccc13)CCCCC2 (stereo not drawn)	-2	-9	51*	-6	-25	43
COCCN(Cc1ccccc1)C(=O)c1cc(-c2ccc(OC)c(OC)c2)nc2ccccc12	-1	5	52*	-2	5	5
Cc1cccc(OCC(O)CN2CCNCC2)c1 (stereo not drawn)	-3	-10	8	-10	14	1
CC(C)(C)OC(=O)NCCc1nnc(S(=O)(=O)Cc2ccc(Cl)cc2Cl)o1	4	6	47	-12	3	60*
Cc1cccc(OC(=O)c2ccc3c(=O)n4c(nc3c2)CCC4)c1	.	-4	-2	5	-9	11
NC1=NC[C@H](Cc2ccccc2)N1CCCCC1CCCCC1	-9	-7	71*	8	8	4
Cc1ccc(NC(=O)C[n+]2cc(-c3ccc(C)cc3)n3c2CCC3)cc1	16	-4	-3	4	7	-23
COc1ccc(/C(C)=N/NC(=O)c2cccc(S(=O)(=O)N3CCCC3)c2)c(O)c1	73*	16	45	-15	5	-3
O=C(/C=C/c1ccccc1)NCc1ccco1	-36	-13	-51	2	-100	-22
CCN(CC)S(=O)(=O)c1ccc(O)c(NC(=O)COc2ccc(S(=O)(=O)N3CCOCC3)cc2)c1	-1	-4	-4	-5	9	12
CCc1sc(C(=O)Nc2ncccc2O)cc1C	6	52*	-20	-13	-12	-21
O=C(CC(c1ccc(F)cc1)c1ccco1)N1CCOCC1 (stereo not drawn)	7	61*	-7	2	23	6
Cc1nnc(Sc2cc(NCCO)c([N+](=O)[O-])c3nonc23)s1	67*	-2	31	20	25	-10
COc1ccccc1/C=C/C(=O)/C=C/c1ccccc1O	66*	-13	101*	-13	-12	-7
N#Cc1c(Nc2ccccc2)sc(C(=O)c2ccc(F)cc2)c1N	6	43*	16	-40	18	24
CC1CC(C)CN(C(C(=O)NC2CCCCC2)c2cc3ccccc3o2)C1 (stereo not drawn)	.	.	-37	7	-123	-19
c1cc2c(cc1C1CCCCC1)c1c3n2CCCNC3CCC1 (stereo not drawn)	99*	-36	104*	-16	31	20
